The assay concerns the target T1, GST-Nv-NF-kB (Cys allele) (Nematostella vectensis, UniProt E5G601 2-411).
T1 sequence: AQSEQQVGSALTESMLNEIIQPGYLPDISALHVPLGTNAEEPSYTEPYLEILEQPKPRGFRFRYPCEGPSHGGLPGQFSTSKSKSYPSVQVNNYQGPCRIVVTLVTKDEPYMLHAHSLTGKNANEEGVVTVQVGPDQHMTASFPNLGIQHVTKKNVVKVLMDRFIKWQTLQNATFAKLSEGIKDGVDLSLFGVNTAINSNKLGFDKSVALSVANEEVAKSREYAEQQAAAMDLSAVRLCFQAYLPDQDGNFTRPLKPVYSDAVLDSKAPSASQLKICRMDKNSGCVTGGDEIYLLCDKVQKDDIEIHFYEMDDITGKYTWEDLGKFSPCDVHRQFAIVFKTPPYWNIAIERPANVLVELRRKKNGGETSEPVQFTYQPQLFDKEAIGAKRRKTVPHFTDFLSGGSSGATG
As to the kind of experiment: protein-binding microarray (PBM); PBM: ~300 nM protein, 6 mM HEPES pH 7.8, 80 mM KCl, 0.5 mM EDTA, 0.5 mM EGTA, 6% glycerol, 35 ng/ul poly-dIdC, 1% milk, 1 h, room temperature; Ap Aiptasia and Nv Nematostella (sea anemones) / Co Capsaspora / Aq Amphimedon (sponge) / Dm Drosophila / Hu human; RHD is the Rel homology domain; high values mean tight binding. The note with it: dsDNA, one strand shown.
Regarding “CCGATTAACATCAAGGGGGTAAATGATGTTAATCGGGTCTTGATTCGCTTGACGCTGCTG”, the binding signal was determined as 3.77 z-score. Sequence “CCGATTAACATCAGGGAAAACGATGATGTTAATCGGGTCTTGATTCGCTTGACGCTGCTG” displayed a binding signal of 3.95 z-score. For the sequence “CCGATTAACATCAATCTACCCCCTGATGTTAATCGGGTCTTGATTCGCTTGACGCTGCTG”, the binding signal came out at 3.1 z-score. Next, “CCGATTAACATCAATATAGTCCCTGATGTTAATCGGGTCTTGATTCGCTTGACGCTGCTG”: 4.77 z-score; “CCGATTAACATCACTAAATTCCCTGATGTTAATCGGGTCTTGATTCGCTTGACGCTGCTG”: 5.35 z-score.

In the case of “CCGATTAACATCAATTCCCAAGGTGATGTTAATCGGGTCTTGATTCGCTTGACGCTGCTG”, the binding signal is 1.9 z-score. With “CCGATTAACATCAGGGAAAACCATGATGTTAATCGGGTCTTGATTCGCTTGACGCTGCTG” the figure was 5.15 z-score. With “CCGATTAACATCAAGCAATTCCCTGATGTTAATCGGGTCTTGATTCGCTTGACGCTGCTG” the figure was 4.28 z-score; with “CCGATTAACATCAGGGGATCTACTGATGTTAATCGGGTCTTGATTCGCTTGACGCTGCTG”, 4.68 z-score; with “CCGATTAACATCAGGGAGCCCCCTGATGTTAATCGGGTCTTGATTCGCTTGACGCTGCTG”, 4.79 z-score.

For the sequence “CCGATTAACATCAAAAAAACCCATGATGTTAATCGGGTCTTGATTCGCTTGACGCTGCTG”, the binding signal came out at 4.44 z-score. Next, “CCGATTAACATCAGGGAAAGAACTGATGTTAATCGGGTCTTGATTCGCTTGACGCTGCTG”: 3.99 z-score; “CCGATTAACATCAGGGATTTTCATGATGTTAATCGGGTCTTGATTCGCTTGACGCTGCTG”: 4.83 z-score. Next, “CCGATTAACATCACTTTACCCCCTGATGTTAATCGGGTCTTGATTCGCTTGACGCTGCTG”: 2.61 z-score.

Take “CCGATTAACATCAAGGGGGAGGGTGATGTTAATCGGGTCTTGATTCGCTTGACGCTGCTG”: the binding signal amounted to 3.46 z-score.

With “CCGATTAACATCAGGGAATCCACTGATGTTAATCGGGTCTTGATTCGCTTGACGCTGCTG”, the binding signal turned out to be 3.31 z-score. Next, “CCGATTAACATCAACATGGGAATTGATGTTAATCGGGTCTTGATTCGCTTGACGCTGCTG”: 2.42 z-score; “CCGATTAACATCAAGGGGGGTGGTGATGTTAATCGGGTCTTGATTCGCTTGACGCTGCTG”: 3.67 z-score; “CCGATTAACATCATGGAGGGAGGTGATGTTAATCGGGTCTTGATTCGCTTGACGCTGCTG”: 1.62 z-score.

Turning to “CCGATTAACATCAGGGGGTCTACTGATGTTAATCGGGTCTTGATTCGCTTGACGCTGCTG”, the binding signal turned out to be 2.44 z-score. Next, “CCGATTAACATCAGGCGATTCCCTGATGTTAATCGGGTCTTGATTCGCTTGACGCTGCTG”: 2.99 z-score; “CCGATTAACATCACATTCTCCCCTGATGTTAATCGGGTCTTGATTCGCTTGACGCTGCTG”: 4.44 z-score; “CCGATTAACATCAGGGGGGGTGATGATGTTAATCGGGTCTTGATTCGCTTGACGCTGCTG”: 4.08 z-score. With “CCGATTAACATCAAGTATTCCCATGATGTTAATCGGGTCTTGATTCGCTTGACGCTGCTG”, the binding signal is 2.26 z-score.

Consider “CCGATTAACATCAGGGAAATATATGATGTTAATCGGGTCTTGATTCGCTTGACGCTGCTG”, for which the binding signal amounted to 5.66 z-score.

Regarding “CCGATTAACATCAAAAATCACCCTGATGTTAATCGGGTCTTGATTCGCTTGACGCTGCTG”, the binding signal came out at 2.98 z-score.

As to “CCGATTAACATCACCCAACCCCCTGATGTTAATCGGGTCTTGATTCGCTTGACGCTGCTG”, the binding signal was 2.94 z-score.

In the case of “CCGATTAACATCACGAAAATCCCTGATGTTAATCGGGTCTTGATTCGCTTGACGCTGCTG”, the binding signal was found to be 4.39 z-score. Next, “CCGATTAACATCACCTTCCCCCCTGATGTTAATCGGGTCTTGATTCGCTTGACGCTGCTG”: 4.07 z-score; “CCGATTAACATCAGGGATTTCTATGATGTTAATCGGGTCTTGATTCGCTTGACGCTGCTG”: 4.04 z-score; “CCGATTAACATCACAGGGAAAAATGATGTTAATCGGGTCTTGATTCGCTTGACGCTGCTG”: 4.49 z-score.

Turning to “CCGATTAACATCAGGGTAAAACCTGATGTTAATCGGGTCTTGATTCGCTTGACGCTGCTG”, the binding signal was 3.16 z-score. With “CCGATTAACATCAACATGGGAAATGATGTTAATCGGGTCTTGATTCGCTTGACGCTGCTG” the figure was 2.51 z-score; with “CCGATTAACATCAGGAATACCCCTGATGTTAATCGGGTCTTGATTCGCTTGACGCTGCTG”, 6.44 z-score. With “CCGATTAACATCAGGGGTTACACTGATGTTAATCGGGTCTTGATTCGCTTGACGCTGCTG” the figure was 1.04 z-score; with “CCGATTAACATCAGGGAATATTATGATGTTAATCGGGTCTTGATTCGCTTGACGCTGCTG”, 5.86 z-score; with “CCGATTAACATCAGGGGGTGTACTGATGTTAATCGGGTCTTGATTCGCTTGACGCTGCTG”, 3.29 z-score.

“CCGATTAACATCAGGGAACTTTATGATGTTAATCGGGTCTTGATTCGCTTGACGCTGCTG” came in with a binding signal of 4.23 z-score. Next, “CCGATTAACATCAGACCTCCCCCTGATGTTAATCGGGTCTTGATTCGCTTGACGCTGCTG”: 3.94 z-score.

Source of the values: paper PMC5700166.
